Records with an inconclusive call do not appear. Unmarked numbers belong to inactive results. Calls of active or inactive are those of the source. Calls come from the whole dose curve; as a rule, active = well fitted cell-killing curve with a large enough effect; inconclusive = small, poorly fitted or top-dose-only effect; inactive = no such curve, though single readings can be large or run the other way.
Test: qHTS of pediatric cancer cell lines to identify multiple opportunities for drug repurposing: Primary screen for NB-EBc1 cells (AID 1347095)
Conditions: NB-EBc1 neuroblastoma viability, CellTiter-Glo luminescence, 48 h; series mostly up to 46 µM; activity change, negative = cytotoxic: at the top concentration
Excerpt: Drug repurposing or repositioning has been offered as a strategy for drug development in oncology programs. This approach has special potential for childhood cancers and other rare or orphan diseases, where the expected return on new drug development has been a disincentive to pharmaceuticals. […] In this project we exploit the poly-pharmacology of drugs to discover new indications via phenotypic screening of a panel of 19 well-characterized cell lines derived from solid tumors seen in children and adolescents. The goal is to identify approved drugs with previously unrecognized anticancer properties that has the potential to reveal new mechanisms and biological processes involved in carcinogenesis or drug resistance. We employed a titration-based paradigm (quantitative high-throughput screening or qHTS), where all compounds were tested at multiple concentrations for their effect on cell viability. Concentration-response curves (CRCs) were derived directly from the primary screen, and both potency and efficacy values were used to identify compounds with robust bioactivity profiles. We screened the NIH Chemical Genomics Center (NCGC) Pharmaceutical Collection (NPC) and Mechanism Interrogation Plate (MIPE) small molecule collections of approved and investigational compounds against these cell lines; and measured metabolically active cells after 48 hours of compound treatment as a proxy for cell viability. […] Assay Submitter: Nathalia J. Martinez, National Center for Advancing Translational Sciences, National Institutes of Health, Rockville, MD, USA; email: natalia.martinez@nih.gov Shen, M et al. Quantitative high-throughput phenotypic screening of pediatric cancer cell lines identifies multiple opportunities for drug repurposing. Oncotarget 2017 Dec 19;9(4):4758-4772. PMID 29435139.
The cells were obtained from University of North Carolina (UNC), Pediatric Preclinical Testing Program (PPT), and Coriell Institute (CI). qHTS cell viability assay: Cells were assayed in growth media at a density of 500-1,000 cells/well. Five microliters of cells were dispensed into 1,536-well, white, solid-bottom, TC-treated plates (Greiner Bio One) using a multidrop dispenser and incubated at 37 degrees C, 5% CO2, under a humidified atmosphere for 5 hours. Twenty-three nanoliters of compounds and controls (neutral control DMSO or positive control bortezomib at final concentration of 2.3 µM) were subsequently transferred by Kalypsys pintool. For primary screens, the MIPE collection was tested at 11-point dilutions (final concentrations range from 0.78 nM to 46 µM) and the NPC collection at 8-point dilutions (final concentrations range from 0.59 nM to 46 µM). Compounds tested in follow-up screens were assayed at 11-point dilutions. Cells were incubated for 48 hours, followed by addition of 3 µL of CellTiter-Glo (Promega). After a 15 min incubation at room temperature, samples were analyzed for luminescence intensity using a ViewLux High-throughput CCD imager equipped with clear filters.
Potency is the fitted concentration of half-maximal effect.

| Compound | activity change, negative = cytotoxic | Potency |
| --- | --- | --- |
| C/C=C/C=N/NC(=O)c1ccncc1 | 5.72% | – |
| CN1CCN(C2=Nc3cc(F)ccc3Cc3ccccc32)CC1 | -11.9% | – |
| Cc1cc(-c2ccccc2)nnc1NCCN1CCOCC1 | -9.96% | – |
| CCC1NC(=O)c2cc(S(N)(=O)=O)c(Cl)cc2N1 (stereo not given) | 11.4% | – |
| CCc1cc(Cl)c(OC)c(C(=O)NC[C@@H]2CCCN2CC)c1O | -4.88% | – |
| CCOC(=O)c1c(N)sc2c1CCN(Cc1ccccc1)C2 | 13% | – |
| C[C@@H](O)[C@H]1C(=O)N2C(C(=O)O)=C([C@H]3CCCO3)S[C@H]12 | 19% | – |
| OCCOCCN1CCN(C2=Nc3ccccc3Sc3ccccc32)CC1 | -4.93% | – |
| CCOC(=O)[C@@](C)(N)Cc1ccc(O)c(O)c1 | -14.7% | – |
| CC(=O)O[C@H]1C[C@@H]2CC[C@@H]3[C@H](CC[C@@]4(C)[C@H]3C[C@H]([N+]3(C)CCCCC3)[C@@H]4OC(C)=O)[C@@]2(C)C[C@@H]1N1CCCCC1 | 25% | – |
| O=C(Nc1cccc(C2=NCCN2)c1)Nc1cccc(C2=NCCN2)c1 | 28.9% [at 16.1 µM] | – |
| CC(C)Cn1cnc2c1c(=O)n(C)c(=O)n2C | 7.22% | – |
| O=S(=O)(O)c1ccc(O)cc1 | 11.3% | – |
| CC(C)(Cc1c[nH]c2ccccc12)NCC(O)COc1ccccc1C#N (stereo not given) | 14.8% | – |
| CCCCN=C(N)N=C(N)N | 19.3% | – |
| CCCCC(CC)COC(=O)c1ccc(N(C)C)cc1 (stereo not given) | 10.4% | – |
| COc1cc(C(=S)N2CCOCC2)ccc1O | 0.43% | – |
| C[N+]1(C)CCC(=C(c2ccccc2)c2ccccc2)CC1 | -2.23% | – |
| O=C1OC(CN2CCOCC2)CN1/N=C/c1ccc([N+](=O)[O-])o1 (stereo not given) | 55.2% | – |
| NS(=O)(=O)Cc1noc2ccccc12 | 16.9% | – |

| Compound | activity change, negative = cytotoxic | Potency |
| --- | --- | --- |
| CCc1nn(CCCN2CCN(c3cccc(Cl)c3)CC2)c(=O)n1CCOc1ccccc1 | -29% | – |
| NC1CCN(c2nc3c(cc2F)c(=O)c(C(=O)O)cn3-c2ccc(F)cc2F)C1 (stereo not given) | 75.1% | – |
| CC(=O)OCC(=O)[C@H]1CC[C@H]2[C@@H]3CCC4=CC(=O)CC[C@]4(C)[C@H]3CC[C@]12C | -2.8% | – |
| CN1CCN(c2c(F)cc3c(=O)c(C(=O)O)cn4c3c2SCC4)CC1 | 37.6% | – |
| CC(=C(CCOC(=O)C(C)C)SSC(CCOC(=O)C(C)C)=C(C)N(C=O)Cc1cnc(C)nc1N)N(C=O)Cc1cnc(C)nc1N | 9.62% | – |
| Clc1cccc(C(c2ccc3nc[nH]c3c2)n2ccnc2)c1 (stereo not given) | 10.7% | – |
| NCCNC(=O)c1ccc(Cl)cn1 | 11% | – |
| CC(O)Cn1cnc2c1c(=O)n(C)c(=O)n2C (stereo not given) | -0.614% | – |
| CCN(CC)CCOc1ccccc1C(=O)CCc1ccccc1 | -11.3% | – |
| Cc1cc(C)cc(OCC2CNC(=O)O2)c1 (stereo not given) | 12.7% | – |
| C[C@@]12C(=O)OC(=O)[C@]1(C)C1CCC2O1 | – | 2370 nM (active) |
| CC(=O)OCC1=C(C(=O)O)N2C(=O)[C@@H](NC(=O)CSc3ccncc3)[C@H]2SC1 | 9.14% | – |
| C=C[C@H]1CN2CC[C@H]1C[C@@H]2[C@@H](O)c1ccnc2ccc(OC)cc12 | 5.92% | – |
| CC[C@]12CCCN3CCc4c(n(c5ccccc45)C(=O)C1)[C@@H]32 | – | 1880 nM (active) |
| COc1ccc(CCN(C)CCCN2CCc3cc(OC)c(OC)cc3CC2=O)cc1OC | 13.3% | – |
| COc1ccc(C(=O)c2ccccc2)c(O)c1 | 10.8% | – |
| CCC(Cc1c(I)cc(I)c(N)c1I)C(=O)O (stereo not given) | 24.2% | – |
| C#C[C@]1(O)CC[C@H]2[C@@H]3CCC4=CC(=O)CC[C@@H]4[C@H]3CC[C@@]21CC | -0.777% | – |
| CCCCCCCCCCCCOCCOCCOCCOCCOCCOCCOCCOCCOCCO | – | 21100 nM (active) |
| O=c1[nH]c(=O)n([C@H]2C[C@H](O)[C@@H](CO)O2)cc1F | – | 2370 nM (active) |

From PubChem BioAssay (NCATS)
